Screening results (PubChem BioAssay)
IDH1 R132H inh: qHTS for Inhibitors of mutant isocitrate dehydrogenase 1 (IDH1): qHTS; Isocitrate dehydrogenase [NADP] cytoplasmic (Homo sapiens), O75874; IDH1-R132H enzyme, NADPH consumption, diaphorase/resazurin fluorescence; Potency, µM (titrated, usually from 76.6 µM), hits mostly inhibitors; 390,000 compounds, 0.093% hits; also: nearly all actives have a fitted effect of over 65% in size
Target sequence (O75874 whole entry R132H, stated change not applied): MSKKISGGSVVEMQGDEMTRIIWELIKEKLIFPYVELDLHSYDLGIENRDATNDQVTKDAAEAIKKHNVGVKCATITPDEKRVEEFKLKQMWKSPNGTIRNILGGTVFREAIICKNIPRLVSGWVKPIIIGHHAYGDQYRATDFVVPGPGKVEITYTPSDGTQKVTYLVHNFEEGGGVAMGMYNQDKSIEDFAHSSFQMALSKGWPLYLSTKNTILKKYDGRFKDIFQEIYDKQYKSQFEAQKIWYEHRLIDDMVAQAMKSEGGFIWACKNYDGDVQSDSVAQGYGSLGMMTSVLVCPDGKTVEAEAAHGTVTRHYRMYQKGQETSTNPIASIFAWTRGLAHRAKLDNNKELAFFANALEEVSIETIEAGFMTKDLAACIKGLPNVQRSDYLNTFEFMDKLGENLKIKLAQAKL
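IDH1-R132H (0.5 ug/mL) preincubated 30 min with compound, then NADPH (0.016 mM) and alpha-KG (2 mM) added; 80 min at RT, pH 7.5. Remaining NADPH coupled via diaphorase/resazurin to fluorescence (540/590 nm); concentration-response curves normalized to no-enzyme control.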
ELG1 DNA repair: qHTS screen for small molecules that inhibit ELG1-dependent DNA repair in human embryonic kidney (HEK293T) cells expressing luciferase-tagged ELG1 | HEK293T ELG1-luciferase reporter, luminescence, 16 h; DNA damage induced by 5-fluorouridine | Potency, µM (titrated, usually from 46.1 µM), hits mostly inhibitors | 330,000 compounds, 2.3% hits; also: nearly all actives have a fitted effect of over 55% in size
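Cells (2,000 per well) received 5-fluorouridine plus test compound or DMSO and were incubated 16 hr at 37 °C, 5% CO2. Luciferase activity was read by luminescence 30 min after ONE-Glo addition; signal suppression marked inhibition of damage-induced ELG1 function.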
Nrf2 block: Nrf2 qHTS screen for inhibitors. 360,000 compounds, 2.1% hits. A549 ARE-Fluc reporter, luciferase luminescence, 18-24 h. Potency, µM (doses to about 46 µM), hits mostly inhibitors; also: nearly all actives have a fitted effect of over 60% in size
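In this cell-based qHTS, ARE-driven firefly luciferase in A549 cells reports Nrf2 activity; the luminescent signal after BugLite lysis is the measured value, with a prior CellTiter-Fluor read for cell health.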
A549 tox: Nrf2 qHTS screen for inhibitors: counterscreen for cytotoxicity. A549 ARE-Fluc cells, CellTiter-Fluor viability, 18-24 h. Potency, µM (series often up to 46 µM), usual class: inhibitors. 390,000 compounds, 0.16% hits. AID 504648, 2011
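A549 ARE-Fluc cells in 5% FBS OPTI-MEM, 5000 cells/well, rested 2 h then exposed to compounds in concentration-response for 18-24 h at 37 °C. Viability by CellTiter-Fluor fluorescence (Ex 405/Em 525) after 30 min; luciferase luminescence (BugLite, 15 min, RT) read afterwards.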
Nrf2 activator: qHTS of Nrf2 Activators | AREc32 ARE-luciferase reporter (MCF7-derived line), luminescence, 24 h | Potency, µM (titrated, usually from 46.1 µM), most hits filed as activators | 410,000 compounds, 0.31% hits; also: nearly all actives have a fitted effect of over 65% in size
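Reporter line AREc32 (ARE-Fluc), seeded overnight in OPTI-MEM with 5% FBS; compound pin-transferred, 24 hr at 37 deg C, 5% CO2; luminescent read-out.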
A number is an active result; i = inactive; ? = inconclusive; nt = no result given. The list is not random: actives were taken first. Their share in the collection is about 3.8%. Calls follow the shape of the dose curve; as a rule, active = well fitted curve in the direction sought with a large enough effect; inconclusive = small, poorly fitted or top-dose-only effect, or another doubt; inactive = no such curve, though single readings can be large; an effect the other way counts as inactive or inconclusive.

SMILES	IDH1 R132H inh	ELG1 DNA repair	Nrf2 block	A549 tox	Nrf2 activator
COc1ccc(Nc2nc(C)nc3c2nnn3Cc2ccccc2)cc1OC	i	9.2µM	?	i	i
CC(=O)Nc1ccc(NC(=O)C2CCN(c3c(Cc4ccccc4)c(C)nc4ncnn34)CC2)cc1	i	nt	i	i	i
CC(=O)c1ccc(N2CCN(C(=O)c3cc(-c4cccnc4)nc4ccc(Br)cc34)CC2)cc1	i	16.4µM	i	i	i
COc1ccc(S(=O)(=O)Nc2cc(S(=O)(=O)c3ccccc3)c(O)c(C)c2C)cc1	i	nt	i	i	i
O=C(Nc1cccc(S(=O)(=O)NC2=NCCC2)c1)c1ccccc1	i	i	i	i	i
Cc1ccc(Cl)c2sc(NC(=O)C3CC3)nc12	i	i	i	i	?
O=C(Nc1ccc(-c2csc(Nc3ccccc3)n2)cc1)c1cc([N+](=O)[O-])cc(C(F)(F)F)c1	i	9.2µM	?	i	i
Cc1nc(-c2cccc(NC(=O)c3ccco3)c2)cs1	i	i	i	i	?
Cn1cnc(C(=O)NCc2ccc(CNC(=O)OC(C)(C)C)cc2)c1C(=O)NCc1ccc(CNC(=O)OC(C)(C)C)cc1	i	?	18µM	i	i
Cc1ccc(S(=O)(=O)c2nc(-c3cccc(C)c3)oc2N2CCN(c3ccccc3)CC2)cc1	i	nt	i	i	i
COc1cc2c(cc1OC)CN(CC(=O)Nc1ccccc1C(=O)NCc1ccccc1)CC2	i	23µM	?	i	i
Cc1cc(C)cc(OCC(O)CN2CCC(CN3C(=O)c4cccc5cccc(c45)C3=O)CC2)c1 (stereo not drawn)	i	?	18µM	?	i
Cc1ccc(S(=O)(=O)SC/C=C/CSS(=O)(=O)c2ccc(C)cc2)cc1	i	nt	12µM	i	i
Cc1ccc(NC(=O)c2cc(N3CCOCC3)nc3ccccc23)cc1	i	14.6µM	i	i	i
CC(=O)CSc1nsc(SCC(C)=O)c1C#N	i	i	i	i	i
Cc1ccc(C(C#N)c2ccc(C(=O)c3ccc(F)cc3)cc2)cc1 (stereo not drawn)	i	i	26µM	i	i
CCn1c(SCC(=O)Nc2ccc(OC)cc2OC)nc2nc3c(cc2c1=O)COC(C)(C)C3	i	?	i	i	i
O=C1c2ccccc2C(=O)N1c1cccc2ncccc12	nt	nt	i	i	nt
CC1(C(=O)NS(=O)(=O)c2cccs2)CCN1C(=O)Cc1ccccc1 (stereo not drawn)	nt	nt	nt	nt	i
O=C(Nc1ccc2[nH]c3c(c2c1)CCCC3)c1ccco1	i	4.47µM	?	i	12.6µM
CCOC(=O)N1CCN(c2ccc(S(=O)(=O)N3CCC(C)CC3)cc2[N+](=O)[O-])CC1	i	?	18µM	i	i
Clc1ccc2nc(-c3cccc(SC4CCCCC4)c3)c(NCc3ccccc3)n2c1	i	?	i	i	i
Cc1ccc(C)c(N(C)C(=O)C2CCN(S(=O)(=O)c3cccc4nsnc34)CC2)c1	i	nt	?	i	i
COc1ccc(NC(=O)C2CCCN(S(=O)(=O)c3ccc4c(c3)CCCC(=O)N4)C2)cc1OC (stereo not drawn)	i	nt	i	i	i
O=C(OCC(=O)N1CCC(c2ccccc2)=N1)c1ccc([N+](=O)[O-])s1	i	i	23µM	?	i
SMILES	IDH1 R132H inh	ELG1 DNA repair	Nrf2 block	A549 tox	Nrf2 activator
O=C(NCc1ccccc1)c1ccc(S(=O)(=O)N2CCCc3ccccc32)cc1	i	i	?	i	i
CC(C)Oc1ccc(S(=O)(=O)N2CCOCC2)cc1NC(=O)C1=NN(c2ccccc2)C(=O)CC1	i	10µM	i	i	i
CN(C)S(=O)(=O)n1cc(/C=C(\NC(=O)c2ccccc2Cl)C(=O)NCCCn2ccnc2)c2ccccc21	i	21µM	?	i	i
COc1cccc2[nH]c(C(=O)NCc3ccccc3)cc12	i	21µM	i	i	i
Cc1cc(=O)oc2c3c(ccc12)OCN(Cc1ccc(Cl)cc1)C3	i	nt	i	i	i
O=C(O)[C@@H]1CCCN(S(=O)(=O)c2cccc3cccnc23)C1	i	i	i	i	i
Cc1ccccc1CN(c1ccc(C(=O)Nc2ccccc2C(=O)NCc2ccco2)cc1)S(C)(=O)=O	i	7.3µM	i	i	i
Cc1ccc(C)c(S(=O)(=O)N=Nc2c(O)[nH]c3ccccc23)c1	?	i	i	i	i
Cc1cc2c(s1)c1cnn(Cc3cc(C(F)(F)F)cc(Cl)c3F)c(=O)c1n2C	nt	nt	i	i	nt
Cn1c(SCC(=O)Nc2nccs2)nnc1-c1ccc(S(=O)(=O)N2CCCC2)cc1	i	i	nt	i	i
O=C(Nc1ccc(CCC(=O)N2CCCC2)cc1)c1ncn[nH]1	i	i	i	i	i
Cc1nn(-c2cccc(C(F)(F)F)c2)c(=O)c2ccccc12	i	i	i	i	3.5µM
CCc1ccc(NC(=O)C2CCN(S(=O)(=O)c3cccc(-c4noc(C)n4)c3)CC2)cc1	i	nt	nt	i	i
CC(C(=O)Nc1ccc2c(c1)OCO2)N1CCC(N2CCCCC2)CC1 (stereo not drawn)	i	?	i	i	i
COc1ccc(CCNc2nc(-c3cccnc3)cs2)cc1OC	i	?	23µM	i	i
Cc1nc2cc(NS(=O)(=O)c3c(C)c(C)cc(C)c3C)ccc2s1	i	?	11µM	?	i
CCN(CCCNC(=O)CN1N=C(c2ccc(OC)cc2)CCC1=O)c1cccc(C)c1	i	nt	nt	i	i
CCN(Cc1ccccc1)C(=O)c1cccc(S(=O)(=O)N2CCN(c3ccccc3)CC2)c1	i	?	?	i	i
COc1ccc(CSc2nc3ccncc3n2Cc2nc(-c3ccc(OC)c(OC)c3)oc2C)cc1	i	nt	i	?	i
Cc1onc(-c2ccccc2)c1C(=O)Nc1ncc([N+](=O)[O-])s1	i	3.66µM	10.3µM	?	i
COc1ccccc1NC1=C(N2CCCCC2)C(=O)c2ccccc2C1=O	i	1.8µM	?	i	i
Cc1cnc(NC(=O)NCC2CCCC(CNC(=O)Nc3ncc(C)s3)C2)s1 (stereo not drawn)	i	21µM	?	i	i
N#Cc1nc(NCC(F)F)c2ncn(-c3cccc(Cl)c3)c2n1	nt	nt	21µM	?	nt
NNc1nc(-c2ccccc2)nc(-c2ccccc2)c1Br	i	nt	i	i	i
